Only a selection was taken, and hits are over-represented in it overall.
Tg IFNy HTS – T. gondii growth inhibition with IFN-gamma, primary screen, cell-based; Toxoplasma gondii growth in IFN-gamma-treated host cells; active compounds read low; activity change, negative = inhibition, % (test concentration not listed); hit rate 3.8% among 69,000; in the data active means activity change below about -70%, passing the limit was not always enough;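 further: host cells are HeLa cells infected with Toxoplasma gondii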
The depositor's hits bear a star; i = inactive; ! = not confirmed by another sample.

SMILES | Tg IFNy HTS
C[C@H](CO)N1C[C@H](C)[C@@H](CN(C)CC2CCCCC2)OCc2cnnn2CCCC1=O | 91
NC(=S)N/N=C/c1ccncc1 | 11
Cc1ccc(C)n1CCn1c(C)ccc1C | -23
N#Cc1cc(Br)c(OCc2c(F)cccc2Cl)c(Br)c1 | -78*
CNC(=O)Cn1cc(-c2cccc3ccnn23)cn1 | 3
CN(C)C(=O)CN1CC[C@@H]2[C@H]1CCN2Cc1nccs1 | 15
CC[C@H](C)[C@@H]([C@@H](CC(=O)N1CCC[C@H]1[C@H](OC)[C@@H](C)C(=O)N[C@@H](Cc1ccccc1)c1nccs1)OC)N(C)C(=O)[C@@H](NC(=O)[C@H](C(C)C)N(C)C)C(C)C | -84*
O=C(Nc1cnc2n1CCCC2)c1ccc(CSc2ncccn2)o1 | -8
CCN1c2cc(C)ccc2-n2cccc2C12CCN(S(=O)(=O)c1c(C)cc(C)cc1C)CC2 | -118*
COc1ccc(CNC(=O)Cn2ncc3c(N4CCCCC4)ncnc32)c(OC)c1 | 30
Cc1ccccc1-c1nc(CN(C)S(=O)(=O)c2ccc(Cl)cc2)c(C)o1 | 16
CCOc1cccc(C2c3[nH]c4ccccc4c3CCN2C(=O)c2ccco2)c1 (stereo not drawn) | -109*
O=C(CC1CC1)NCc1cn2c(n1)CN(Cc1ccccn1)CC2 | 9
COc1ccccc1NC(=O)Nc1ccc(-c2nc(-c3ccc(C)cc3C)co2)cc1 | -17
Cc1cccc(C2(O)C(=O)N(Cc3nc(-c4ccccc4)oc3C)c3ccccc32)c1 (stereo not drawn) | -36
CCN(CC)S(=O)(=O)c1ccc2c(c1)cc(C(=O)N1CCCC1)n2C | 53
Cc1cc(C(=O)N2CC(=O)N(C3CCCCC3)CC(OCc3ccccc3)C2)nc(C)n1 (stereo not drawn) | 10
Fc1ccc(CSc2nc(Nc3ccc(F)c(F)c3)c3ccccc3n2)cc1 | -80*
Fc1ccc(C2CCCN2Cc2ccc3nonc3c2)cc1 (stereo not drawn) | -5
COc1ccccc1-c1nc(CN(C)S(=O)(=O)c2ccc(C)c(C)c2)c(C)o1 | -44
Cc1ccc(CNC(=O)Cn2ncc3c(N4CCCCCC4)ncnc32)cc1 | -44
CCOc1ccccc1C(=O)Nc1ccc(-c2nc(Cn3nc(C)cc3C)c(C)o2)cc1 | 44
C[C@@H]1NC(=O)NC1=O | 30
CCCN(CCC)S(=O)(=O)c1ccc(C(=O)O)cc1 | 17
COc1ccc(-c2nc(CNS(=O)(=O)c3ccc(C)cc3C)c(C)o2)cc1 | 9
SMILES | Tg IFNy HTS
Cn1c(=O)c2nc3ccccc3nc2n(C)c1=O | -13
Cc1ccc(CNC(=O)Cn2ncc3c(N4CCCCC4)ncnc32)cc1 | -103*
CC(C)c1ccc(NC(=O)Cn2c(=O)ccc3cc(S(=O)(=O)N4CCCC4)ccc32)cc1 | -78*
Cc1ccc2c(c1)C(=O)NC1(CCN(C(=O)Nc3ccc(C)c(C)c3)CC1)N2C | -44
CCN(CC)C(=O)Cn1nc2c(C)cc3ccc(OC)cc3n2c1=O | -9
Cc1oc(-c2ccc(NC(=O)Cc3ccc(Cl)cc3)cc2)nc1Cn1cccn1 | -36
Cn1cnc(S(=O)(=O)NC2CCC3(CCC(=O)N3)CC2)c1 (stereo not drawn) | 1
Cc1nc(C2CCNCC2)ncc1-c1nc(N2CCCCCC2)ncc1-c1ccc(F)cc1 | -47
O=C(Nc1cccc(F)c1)c1nc(Nc2ccccc2)c2ccccc2n1 | 66
CCOc1ccc(-c2nc3c(s2)CN(S(=O)(=O)c2ccc(OCC)cc2)CC3)cc1 | 37
CCc1ccccc1S(=O)(=O)N1CCc2nc(-c3ccccc3)sc2C1 | -68
O=C(NCc1ccccc1)c1c(O)c2cccnc2n(-c2ccc(F)cc2)c1=O | 75
C=CCN(Cc1ccccc1Cl)C(=O)CC1C(=O)N(C)C(=O)N1C (stereo not drawn) | -4
COCCN1CCc2ncnc(N3CCOCC3)c2CC1 | -39
O=C(Cn1ncc2c(N3CCN(c4ccccn4)CC3)ncnc21)Nc1ccccc1C(F)(F)F | 30
CCOC(=O)c1cc(-c2nc(-c3ccccc3)cs2)c(C)nc1C(F)(F)F | -36
COc1ccc(Cl)cc1NC(=O)Nc1ccccc1 | -83*
CSc1sc(NC(=O)Nc2cccc(C(F)(F)F)c2)cc1C#N | -2
CC(C)(C)OC(=O)N1CCCC(c2ccnc3cc(-c4cccc(F)c4)nn23)C1 (stereo not drawn) | 21
O=C(NCc1ccc(F)cc1)C1=NOC2(CCNC2)C1 (stereo not drawn) | 115
CCOc1ccc(NC23SCC(=O)C2CCc2ccccc23)cc1 (stereo not drawn) | 42
COc1ccc(CNC(=O)Cn2ncc3c(N4CCCCC4)ncnc32)cc1OC | 170
CCOC(=O)c1c(C)nc2ccc(Cl)cc2c1-c1ccccc1 | -5
CC(C)(C)C(=O)N1CCC2(CC1)CC(Oc1ccccc1)CO2 (stereo not drawn) | 25
O=C(Cn1c(=O)ccc2cc(S(=O)(=O)N3CCCC3)ccc21)Nc1ccc(F)cc1 | -42
SMILES | Tg IFNy HTS
C[C@@H]([C@@H](O)c1ccc(O)cc1)N1CCC(O)(c2ccccc2)CC1 | -15
CC(=O)c1cc(C(=O)NCCCN2CCCc3ccccc32)cs1 | -2
Cc1ccc(C2(O)C(=O)N(Cc3nc(-c4ccccc4)oc3C)c3ccccc32)cc1 (stereo not drawn) | -48
Cc1ccc(C2c3[nH]c4ccccc4c3CCN2C(=O)c2ccc(N(C)C)cc2)cc1 (stereo not drawn) | -119*
CCN(CC)c1nc(Nc2ccc(OC)cc2)nc(Nc2ccc(OC)cc2)n1 | -97*
COc1cccc(NC(=O)N2CCC3(CC2)CN(Cc2cccnc2)CC32CCNC2=O)c1 (stereo not drawn) | 16
O=C(NC1CCCCC1)N1C[C@@H]2N[C@H](C1)C2c1ccc(-c2ccc(F)cc2)cc1 (stereo partly drawn) | -77*!
OC(CSc1cccs1)CN1CCN(C(c2ccccc2)c2ccccc2)CC1 (stereo not drawn) | -94*
CN(Cc1nc2ccc(F)cc2[nH]1)C1CCN(C(=O)c2ccccc2)CC1 | 0
CC(C)CN1C(=O)CCc2cc(NC(=O)C3CCCCC3)ccc21 | -37
CC(C)CN(C[C@@H](O)[C@H](Cc1ccccc1)NC(=O)O[C@H]1CO[C@H]2OCC[C@H]21)S(=O)(=O)c1ccc(N)cc1 | -72*
Cc1nc(-c2ccc(F)cc2)sc1CCNC(=O)c1ccccc1F | -37
Cc1ccc(-c2cc(-c3ccccc3)nc(-c3ccccc3)c2)cc1 | -69
CN(Cc1cc(-c2cccnc2)no1)S(=O)(=O)NCc1ccccc1 | -42
O=C(c1cccnc1)N1CCC(F)(F)C2(CCN(Cc3ccccn3)C2)C1 (stereo not drawn) | -13
Cc1csc(CN2CCOc3c(O)cc(-c4ccc(C)s4)cc3C2)n1 | -6
